Records with an inconclusive call do not appear. The source made the active and inactive calls. The calls were made as follows: active = hit-call score of the fitted dose curve at least 0.9, where 1 is the maximum; inconclusive = response in the unintended direction; inactive = score below 0.9.
Assay: TOX21_p53_BLA_p2_viability: Viability Assessment in the Tox21 HCT-116 p53 Agonism Beta-lactamase Assay, Phase 2 (AID 2283591);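 also: compound exposure lasted 16 h at 37 °C; actives lower the ATP signal meaning cytotoxicity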
In short: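 Cytotoxicity readout: CellTiter-Glo ATP luminescence, 30 min at room temperature, after the beta-lactamase read. Cells were HCT116 exposed 16 h at 37C to compounds pin-transferred at 217-fold dilution from DMSO stocks.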

SMILES	outcome	AC50
O=C1C=CCCC1	inactive	–
NC(=O)c1ccncc1	inactive	–
CCOC(=O)NCCC[Si](OCC)(OCC)OCC	inactive	–
CC(=O)N=c1sc(S(N)(=O)=O)nn1C	inactive	–
O=C1NC2CCCCN2C12CCN(CCCN1c3ccccc3CCc3ccc(Cl)cc31)CC2 (stereo not given)	–	37.5 µM (active)
O=c1[nH]cnc2ccccc12	inactive	–
CC(C)(C)C(=O)Oc1ccc(S(=O)(=O)Nc2ccccc2C(=O)NCC(=O)O)cc1	inactive	–
O=[N+]([O-])c1ccc2[nH]ncc2c1	inactive	–
CC(=O)CC(c1ccc([N+](=O)[O-])cc1)c1c(O)c2ccccc2oc1=O (stereo not given)	inactive	–
OC1OC[C@@H](O)[C@H](O)[C@@H]1O (stereo not given in full)	inactive	–
Cc1onc(-c2ccccc2)c1C(=O)N[C@@H]1C(=O)N2[C@@H]1SC(C)(C)[C@@H]2C(=O)O	inactive	–
CC(C)=CCC/C(C)=C/CC/C(C)=C/CCC(=O)OC/C=C(\C)CCC=C(C)C	inactive	–
Cn1ccc2cc3c(cc21)CCN3C(=O)Nc1cccnc1	inactive	–
CS(=O)(=O)c1ccc([C@@H](O)[C@@H](CF)NC(=O)C(Cl)Cl)cc1	inactive	–
O=C1c2ccccc2CN2C(=O)c3ccccc3CN12	inactive	–
Cc1cccc(Nc2ccncc2S(=O)(=O)NC(=O)NC(C)C)c1	inactive	–
Nc1c(NC/C=C\COc2cc(CN3CCCCC3)ccn2)c(=O)c1=O	inactive	–
CCOC(=O)OCC/C(SC(=O)OCC)=C(\C)N(C=O)Cc1cnc(C)nc1N	inactive	–
c1ccc(COCc2ccccc2)cc1	inactive	–
O=C(CN1CCN(Cc2ccc3c(c2)OCO3)CC1)N1c2ccccc2Sc2ccccc21	inactive	–

Source: PubChem BioAssay (EPA / NIEHS)
